# High-throughput results (PubChem BioAssay)
# In the library only some 3.5% were active in any assay of this set; here they are far more common.
# UGM FP inh = M. tuberculosis UGM enzyme inhibitors, primary screen, biochemical, fluorescence polarization, single point. purified UGM, fluorescence polarization probe displacement. inhibition, % at 10 µM. 320,000 tested, 0.06% active. AID 504406, 2011; in the data active = inhibition above about 10%, passing the limit was not always enough; inconclusive = no clear call, values can overlap the other calls
# Mtb bLac sens = beta-lactam sensitization of Mtb H37Rv, H37Rv. M. tuberculosis H37Rv growth with meropenem, percent inhibition. inhibition, % at 25 µM. 330,000 tested, 0.27% active. AID 434955, 2010; call rule not given here;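 also: growth measured after seven days incubation then overnight dye step; 0% = bacteria only wells and 100% = bacteria with antibiotic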
# GDH-TPI counter = GDH-TPI coupling enzyme inhibitors, primary screen, artefact control for M. tuberculosis FBA inhibitor project, biochemical, absorbance, full deck; inhibition, % at 4.8 µM; 360,000 tested, 1.2% active; GDH-TPI coupled enzyme counterscreen, NADH absorbance; in the data active = inhibition above about 30%;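 also: 0% = DMSO wells and 100% = wells lacking the enzyme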
# Rv3671c protease = Rv3671c serine protease inhibitors, primary screen, biochemical, fluorescence polarization, M. tuberculosis H37Rv; 320,000 tested, 0.048% active; AID 2606, 2010; inhibition, % at 5.96 µM; in the data active = inhibition above about 38%;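 also: extracellular domain of Rv3671c used as enzyme; 0% = enzyme with DMSO and 100% = no enzyme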
# Target sequence (P9WHR9 whole entry, looked up, the tested form may be a part): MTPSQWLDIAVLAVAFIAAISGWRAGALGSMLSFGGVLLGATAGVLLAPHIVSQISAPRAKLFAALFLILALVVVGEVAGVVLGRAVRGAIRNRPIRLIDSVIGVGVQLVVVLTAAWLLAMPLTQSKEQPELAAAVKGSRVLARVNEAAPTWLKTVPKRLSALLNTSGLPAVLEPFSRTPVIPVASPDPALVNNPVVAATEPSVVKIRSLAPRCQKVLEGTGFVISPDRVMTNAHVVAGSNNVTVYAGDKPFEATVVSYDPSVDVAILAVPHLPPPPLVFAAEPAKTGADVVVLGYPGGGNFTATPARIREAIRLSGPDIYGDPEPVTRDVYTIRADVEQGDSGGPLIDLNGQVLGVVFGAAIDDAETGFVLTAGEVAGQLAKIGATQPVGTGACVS
# Mtb FBA inh = Mtb FBA enzyme inhibitors, primary screen, biochemical, fluorescence, strain H37Rv. inhibition, % at 1 µM. 360,000 tested, 2.3% active. purified M. tuberculosis FBA, fluorescence read-out; in the data active = inhibition above about 27%;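 also: 0% = vehicle and 100% = reference inhibitor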
# Active calls of the source: *; u = inconclusive; x = no result given; + = active, no number.
SMILES,UGM FP inh,Mtb bLac sens,GDH-TPI counter,Rv3671c protease,Mtb FBA inh
CCN(CC)N=Nc1[nH]nc2nc(C)cc(C)c12,-2,48,32*,8,-9
OCCNC(=S)Nc1cccc(Cl)c1Cl,0,3,11,1,3
COc1ccc2cc3cc(C(=O)NCc4ccccn4)oc3nc2c1,1,17,27,-6,+
CCN(CC)c1ccc(N=Cc2c(O)[nH]c(=O)[nH]c2=O)cc1,1,-10,35*,-28,-6
O=c1cc(O)c2c(=O)n(-c3ccccc3)c3c(c2o1)CCCCC3,x,-2,32*,12,2
CCCn1c(C)cc(/C=C(\C#N)C(=O)O)c1C,1,3,31*,-4,2
S=C(NCCN1CCOCC1)NC1CCCC1,-4,2,5,-3,-2
Cc1ccc(S(=O)(=O)N2CCN(C(=O)CCOc3cc(C)ccc3C)CC2)cc1,-1,-3,3,-8,-2
Cn1cccc1/C=N/NC(=O)Cc1ccccc1,0,-7,24,-2,-2
O=C(NCc1ccccc1Br)c1cccc2c1C(=O)c1ccc(N3CCC(Cc4ccccc4)CC3)cc1S2(=O)=O,8,-4,3,-18,1
COCCCn1c(C)nc2c(c1=O)c1nc3ccccc3nc1n2CCc1ccccc1,2,3,20,1,36*
COc1cc(OC)cc(-c2nnc(SCC(=O)N3CCCC3)o2)c1,0,41,-4,2,118*
CCc1ccccc1NC(=O)c1cccc(NC(=O)/C=C/c2ccco2)c1,1,1,44*,-18,0
CCOc1ccc2c3c(c(=O)oc2c1OCC)CCCC3,1,-5,4,3,12
Cc1c(CCC(C)C)c(=O)n2c([nH]c3ccccc32)c1C#N,0,70,3,4,24
O=C(/C=C/c1ccco1)Nc1ccc2c(c1)OCO2,2,-9,33*,4,-6
CCOc1ccc(-c2nnc(-c3cccs3)o2)cc1OCC,0,x,18,2,25
CCN(CC)c1ccc(/C=N/NC(=O)c2cnccn2)cc1,x,x,23,x,-5
Cn1c2ccccc2c2nnc(SCC(=O)Nc3cccc(O)c3)nc21,1,-6,35*,0,1
O=C(N/N=C/C=C/c1ccco1)/C(=C/c1ccccc1)NC(=O)c1ccccc1,0,1,37*,4,0
CC(C)Nc1nnc(SCC(=O)Nc2sccc2C#N)s1,0,-7,-7,3,-2
Cn1ccnc1C(O)c1ccccc1 (stereo not drawn),-1,0,-4,1,-2
COc1cc(C(=O)NCCC(=O)NCc2c(F)cc(F)cc2F)cc(OC)c1OC,1,0,1,2,1
Cn1nc(C(C)(C)C)cc1C(=O)Nc1nc2c(s1)C(=O)CC(C)(C)C2,1,3,40*,-7,7
O=C(Nc1cccc(NC(=O)c2ccco2)n1)c1ccco1,1,-2,4,-1,0
SMILES,UGM FP inh,Mtb bLac sens,GDH-TPI counter,Rv3671c protease,Mtb FBA inh
CCOc1ccc(C(=O)Nc2nnc(S(=O)(=O)N(C)Cc3ccco3)s2)cc1,-1,3,39*,-25,7
O=C(N/N=C/c1c[nH]c2ccccc12)c1cc(-c2ccccc2)n[nH]1,3,54,37*,7,-6
O=C(Nc1nnc(Cc2ccccc2)s1)c1ccco1,1,6,26,5,-2
O=C(O)c1ccc(N2C(=O)c3cccc4cccc(c34)C2=O)cc1,3,-1,38*,x,11
CC(C)(CCl)C(=O)Nc1ccnc(-c2ccncc2)n1,1,1,-6,-10,0
CC(=O)c1ccc(S(=O)(=O)N(C)CCCC(=O)N2CCN(c3ncccn3)CC2)cc1,-3,-8,2,-2,1
CC(=O)Oc1ccc2cc(-c3nc4ccccc4n3C)c(=O)oc2c1,0,5,30,-3,+
COc1ccc(-c2cc(C(=O)N/N=C/c3sccc3C)c3ccccc3n2)c(OC)c1,-2,-7,34*,4,-1
Cc1ccc(-c2nnc(NC(=O)c3ccco3)s2)cc1,-1,-4,23,-4,1
CN(C)/C=C/C(=O)c1ccc(Oc2ccccc2)cc1,-2,-4,22,-19,7
CN(C(=O)COC(=O)Cc1c(F)cccc1Cl)c1c(N)n(Cc2ccccc2)c(=O)[nH]c1=O,-3,4,-2,-5,0
COc1ccc(-c2nc(CS(=O)CC(=O)NCc3ccc4c(c3)OCO4)c(C)o2)cc1OC (stereo not drawn),-1,9,1,2,3
CC(C)CCn1c(N)c(C(=O)OCC2CCCO2)c2nc3ccccc3nc21 (stereo not drawn),3,89,8,-135,134*
OCC[C@H]1C[C@@H](O)[C@H](O)[C@@]2(Cc3ccccc3CO2)O1,1,-12,-4,8,-1
Cn1cnnc1SCC(=O)N1N=C2/C(=C/c3ccco3)CCCC2C1c1ccco1 (stereo not drawn),0,-23,19,-7,0
Cc1ccc(SCc2c(C(=O)N/N=C/c3ccc(C)o3)nnn2-c2nonc2N)cc1,x,x,39*,x,2
c1ccc(C2=NN(c3ccccc3)C(c3ccco3)C2)cc1 (stereo not drawn),3,-2,8,4,126*
CCCn1c(SCC(=O)Nc2cc(C)on2)n[nH]c1=O,2,-2,4,-6,-2
Nc1cc2sc(-c3ccc(C(=O)O)cc3)nc2cc1Cl,1,3,26,-10,139*
Nc1c(C(=O)Nc2ccccc2)c2nc3ccccc3nc2n1CCCN1CCOCC1,-1,100,12,16,5
CN(C)c1ccc(/C=N/NC(=O)c2ccc3nc[nH]c3c2)cc1,-5,3,56*,-3,-1
CCc1nn(CC(=O)NCCc2ccc(S(N)(=O)=O)cc2)c(=O)c2cc3sccc3n12,-1,3,2,-12,2
C=CCn1c(=O)c2c(nc3n2CCN3c2cccc(Cl)c2C)n(C)c1=O,-6,-9,11,-6,-1
COc1cc(/C=N/N2C(=O)CSC2=S)ccc1O,0,-2,38*,-34,-9
Nc1nnc(/C=C/c2cccc([N+](=O)[O-])c2)s1,-3,-2,44*,0,0
